# Experimental data taken from PubChem BioAssay (NCATS).
# Inconclusive results are not listed. A number with no mark means an inactive call. Calls of active or inactive are those of the source. Unless noted, calls follow the shape of the dose curve; as a rule, active = well fitted activation curve with a large enough effect; inconclusive = small, poorly fitted or top-dose-only effect, or effect the other way; inactive = flat fitted curve, though single readings scatter.
# Legend:
# [1] = qHTS Assay for Identification of Small Molecule Agonists for Hypoxia Response Element Signaling Pathway (AID 914; active = well fitted activation curve with a large enough effect in the signal ratio, with a control signal flat, not every such curve was filed as active; the % refers to the signal ratio; also: % of control where 0% means no effect); conditions: ME-180 (cervical carcinoma) HRE-bla reporter, beta-lactamase ratio, CoCl2, 17 h; active compounds read high
# Procedure, shortened: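 Read-out: CCF4 FRET ratio of 460nm to 530nm emission (excitation 405nm) after 2.5 hours at room temperature, taken from HRE-bla ME-180 cells that had been exposed to compound and EC50 CoCl2 for 17 hours.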
# [2] = qHTS Assay for Identification of Small Molecule Agonists for Thrombopoietin (TPO) Signaling Pathway (AID 917); conditions: TPO signaling pathway reporter cells, agonist qHTS, stimulated with TPO at its EC50; series mostly up to 38.5 µM; also: % is scaled to controls: 0 for no effect and ±100 for the full control effect
# Procedure, shortened: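 Quantitative HTS for pathway activators: compounds were pin-transferred onto IL-3-starved Ba/F3 cells expressing human TPO receptor, TPO was added at its EC50 (26 pM final), and after 24 hrs at 37 C reporter luciferase was measured.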
Compound,activation [1] [%],outcome [2]
CCC(=O)c1ccc(O)cc1,5.29,–
Cc1ncc([N+](=O)[O-])n1CC(O)CCl (stereo not drawn),4.13,–
CC1=C(CC(=O)O)c2cc(F)ccc2/C1=C\c1ccc(S(C)=O)cc1 (stereo not drawn),–,inactive
